Records with an inconclusive call do not appear. Entries that show only a call come without a potency. Calls of active or inactive are those of the source. Calls come from the whole dose curve; as a rule, active = well fitted cell-killing curve with a large enough effect; inconclusive = small, poorly fitted or top-dose-only effect, or effect the other way; inactive = flat fitted curve, though single readings scatter.

One assay has as its system JEG-3. The experiment in a line: Primary qHTS to identify gynecologic anti-cancer compounds using libraries of approved drugs and bioactive compounds (AID 1345084). Note: nearly all actives have a fitted effect of over 55% in size. The conditions noted are these: Gynecologic cancer cell panel viability, ATPlite luminescence, 48 h; series mostly up to 57.5 µM. In outline:
(§1)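 Measured: luminescence after ATPlite addition (15 min, RT). Exposure: 48 h, 37 C, 5% CO2.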
As for `C=CC(C)(C)C12C=C(O)C(=O)N3/C(=C\c4cnc[nH]4)C(=O)NC31N(OC)c1ccccc12` (centres undefined), the Potency entry was “inactive”.

On to `FC(F)(F)c1ccc(N2CCNCC2)nc1Cl`, for which the Potency entry was “inactive”.

As to `CC1=CC2/C=C(\C)CCC(O)C(O)C(O)CC(=O)C23C(=O)NC(CC(C)C)C3C1C` (centres undefined), the Potency entry was “inactive”.

Take `C[C@@H](CN1CCC(n2c(=O)[nH]c3cc(Br)ccc32)CC1)NC(=O)[C@@H]1C[C@H]1c1ccccc1`: the Potency entry was “inactive”.

Take `O=C(NCCN1CCC2(CC1)C(=O)NCN2c1cccc(F)c1)c1ccc2ccccc2c1`: the Potency result is “inactive”.

For a further assay, the system named is OV90. The description is as above. The conditions noted are these: Gynecologic cancer cell panel viability, ATPlite luminescence, 48 h; series mostly up to 57.5 µM. Summed up: as §1
(In general: In ATP-based viability assays light output follows the ATP content of the culture.)
Take `C=CC(C)(C)C12C=C(O)C(=O)N3/C(=C\c4cnc[nH]4)C(=O)NC31N(OC)c1ccccc12` (centres undefined): the Potency entry was “inactive”.

As to `FC(F)(F)c1ccc(N2CCNCC2)nc1Cl`, the Potency result was “inactive”.

For `C[C@@H](CN1CCC(n2c(=O)[nH]c3cc(Br)ccc32)CC1)NC(=O)[C@@H]1C[C@H]1c1ccccc1`, the Potency result is “inactive”.

Turning to `O=C(NCCN1CCC2(CC1)C(=O)NCN2c1cccc(F)c1)c1ccc2ccccc2c1`, the Potency entry was “inactive”.

For the origin of these results see PubChem BioAssay (NCATS).
